Outcome and AC50 data for 4 molecules are collected here from PubChem BioAssay (EPA / NIEHS).

The AC50 is the concentration at which the activity in the assay is half-maximal.

Common to all, as to conditions: mRNA level, 48 h; actives raise or lower the signal
Read-out in assay [1]: Potassium channel subfamily K member 1 (KCNK1), KCNK1 (gene 3775)
The experiment in a line: LTEA_HepaRG_KCNK1: Life Technologies and Expression Analysis (LTEA) Assay for Potassium channel subfamily K member 1 (KCNK1) using HepaRG (AID 2283511). A digest of the protocol:
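HepaRG, 48 h exposure, 8-pt half-log series top 100 uM, 0.5% DMSO vehicle, duplicates. Readout: KCNK1 transcript by qRT-PCR (Fluidigm array), housekeeping-normalized; bidirectional curve fit relative to DMSO baseline.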

Read-out in assay [2]: Keratin 19 (KRT19), KRT19 (gene 3880)
The assay is described as follows: LTEA_HepaRG_KRT19: Life Technologies and Expression Analysis (LTEA) Assay for Keratin 19 (KRT19) using HepaRG (AID 2283512). A digest of the protocol: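 KRT19 transcript levels, measured by Fluidigm qRT-PCR against three housekeeping genes, are fitted for gain or loss of signal relative to DMSO. Human HepaRG cells receive test chemicals (top 100 uM, half-log steps, 0.5% DMSO) for 48 hours.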

Read-out in assay [3]: JUN Transcription Factor, JUN (gene 3725)
The assay is described as follows: LTEA_HepaRG_JUN: Life Technologies and Expression Analysis (LTEA) Assay for JUN Transcription Factor using HepaRG (AID 2283513). Summed up: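 HepaRG, 48 h exposure, 8-pt half-log series top 100 uM, 0.5% DMSO, duplicate. JUN mRNA by qRT-PCR (Fluidigm), housekeeping-normalized (ACTB/GAPDH/POLR2A); bidirectional curve fit vs DMSO baseline.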

Read-out in assay [4]: Lipase C (LIPC), LIPC (gene 3990)
The experiment in a line: LTEA_HepaRG_LIPC: Life Technologies and Expression Analysis (LTEA) Assay for Lipase C (LIPC) using HepaRG (AID 2283514). Summed up: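 HepaRG, 48 h exposure, 8-pt half-log series from 100 uM in 0.5% DMSO, duplicates. Readout: LIPC mRNA by Fluidigm qRT-PCR, housekeeping-normalized (ACTB/GAPDH/POLR2A). Gain or loss fitted bidirectionally against DMSO baseline.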

Read-out in assay [5]: Lipoprotein lipase (LPL), LPL (gene 4023)
The assay is described as follows: LTEA_HepaRG_LPL: Life Technologies and Expression Analysis (LTEA) Assay for Lipoprotein lipase (LPL) using HepaRG (AID 2283515). A digest of the protocol:
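HepaRG, 48 h exposure, 8-pt half-log dilutions from 100 uM, 0.5% DMSO vehicle, duplicates; qRT-PCR (Fluidigm array) of LPL mRNA vs housekeeping genes; bidirectional curve fit relative to DMSO baseline.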

Read-out in assay [6]: MicroRNA 122 (MIR122), gene 406906
The assay is described as follows: LTEA_HepaRG_MIR122: Life Technologies and Expression Analysis (LTEA) Assay for MicroRNA 122 (MIR122) using HepaRG (AID 2283516). Also: the transcript read is the microRNA miR-122. A digest of the protocol:
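qRT-PCR read-out (TaqMan, Fluidigm array), normalized to three housekeeping genes; HepaRG cells dosed 48 h at 8 concentrations up to 100 uM in 0.5% DMSO, duplicate; gain or loss fitted against DMSO baseline.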

Read-out in assay [7]: matrix metalloproteinase-10 (MMP10), MMP10 (gene 4319)
The experiment in a line: LTEA_HepaRG_MMP10: Life Technologies and Expression Analysis (LTEA) Assay for matrix metalloproteinase-10 (MMP10) using HepaRG (AID 2283517). Summed up:
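Transcript levels come from Fluidigm qRT-PCR normalized to three housekeeping genes, with curves fitted bidirectionally against 0.5% DMSO. Human HepaRG cells were dosed for 48 hours at concentrations up to 100 uM.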

Read-out in assay [8]: MYC, MYC (gene 4609)
The experiment in a line: LTEA_HepaRG_MYC: Life Technologies and Expression Analysis (LTEA) Assay for MYC using HepaRG (AID 2283518). Summed up: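 HepaRG, ~100,000 cells/well, collagen I; 48 h plating; serum-free induction medium; 48 h dosing, duplicate, 100 uM top, half-log, 0.5% DMSO; total RNA → qRT-PCR MYC; gain/loss fit vs DMSO.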

Read-out in assay [9]: matrix metalloproteinase-3 (MMP3), MMP3 (gene 4314)
The assay is described as follows: LTEA_HepaRG_MMP3: Life Technologies and Expression Analysis (LTEA) Assay for matrix metalloproteinase-3 (MMP3) using HepaRG (AID 2283519). Summed up:
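qRT-PCR read-out of MMP3 mRNA (normalised to three housekeeping genes) in HepaRG liver cells after 48 h chemical exposure; 8-point half-log series, top 100 uM, 0.5% DMSO vehicle. Bidirectional curve fitting against DMSO baseline.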

Read-out in assay [10]: Paternally Expressed 10 (PEG10), PEG10 (gene 23089)
The assay is described as follows: LTEA_HepaRG_PEG10: Life Technologies and Expression Analysis (LTEA) Assay for Paternally Expressed 10 (PEG10) using HepaRG (AID 2283520).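 As to AC50: differentiated HepaRG human liver cells in serum-free induction medium with 0.5% DMSO; PEG10 transcript by qRT-PCR normalised to ACTB GAPDH and POLR2A.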 A digest of the protocol:
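qRT-PCR read-out: PEG10 mRNA normalised to three housekeeping genes, fitted bidirectionally against 0.5% DMSO vehicle. HepaRG cells received test chemicals for 48 h in serum-free induction medium, 8 points, top 100 uM, half-log steps.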

Read-out in assay [11]: Nuclear factor NF-kappa-B p105 subunit (Homo sapiens) (UniProt P19838)
The assay is described as follows: LTEA_HepaRG_NFKB1: Life Technologies and Expression Analysis (LTEA) Assay for Nuclear Factor Kappa B Subunit 1 (NFKB1) using HepaRG (AID 2283521).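 Also: differentiated human HepaRG liver cells in serum-free induction medium; TaqMan qRT-PCR transcript normalised to ACTB GAPDH and POLR2A housekeeping genes.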 A digest of the protocol: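 HepaRG, 48 h exposure; 8-pt half-log series from 100 uM in 0.5% DMSO; duplicates. Readout: NFKB1 mRNA by qRT-PCR (Fluidigm arrays), housekeeping-normalized. Gain/loss fit vs DMSO baseline.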

Read-out in assay [12]: Protein phosphatase 2A (PPP2R4), PTPA (gene 5524)
The assay is described as follows: LTEA_HepaRG_PPP2R4: Life Technologies and Expression Analysis (LTEA) Assay for Protein phosphatase 2A (PPP2R4) using HepaRG (AID 2283522). A digest of the protocol:
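HepaRG, 48 h exposure, 8-pt half-log series from 100 uM, 0.5% DMSO vehicle, duplicates. Readout: PPP2R4 mRNA, Fluidigm qRT-PCR, housekeeping-normalized. Bidirectional curve fit vs DMSO baseline.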

Read-out in assay [13]: Phosphatase and tensin (PTEN), PTEN (gene 5728)
The assay is described as follows: LTEA_HepaRG_PTEN: Life Technologies and Expression Analysis (LTEA) Assay for Phosphatase and tensin (PTEN) using HepaRG (AID 2283523). Summed up:
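HepaRG, 48 h exposure, 8-pt half-log series from 100 uM top, 0.5% DMSO vehicle, duplicates. Readout: Fluidigm qRT-PCR of PTEN transcript; housekeeping normalization (ACTB, GAPDH, POLR2A). Gain or loss fitted relative to DMSO baseline.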

Read-out in assay [14]: Pyruvate Dehydrogenase Kinase 4 (PDK4), PDK4 (gene 5166)
The assay is described as follows: LTEA_HepaRG_PDK4: Life Technologies and Expression Analysis (LTEA) Assay for Pyruvate Dehydrogenase Kinase 4 (PDK4) using HepaRG (AID 2283525). Summed up: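 HepaRG (human liver line), 48 h chemical exposure, 8-pt half-log CRC top 100 uM, 0.5% DMSO vehicle, duplicates. Readout: TaqMan qRT-PCR of PDK4 mRNA, housekeeping-normalized; gain/loss fit relative to DMSO baseline.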

Read-out in assay [15]: NAD(P)H dehydrogenase [quinone] 1 (NQO1), NQO1 (gene 1728)
The experiment in a line: LTEA_HepaRG_NQO1: Life Technologies and Expression Analysis (LTEA) Assay for NAD(P)H dehydrogenase [quinone] 1 (NQO1) using HepaRG (AID 2283526). A digest of the protocol: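 qRT-PCR read-out (Fluidigm TaqMan), normalized to three housekeeping genes, after 48 h chemical exposure of HepaRG cells. Concentrations: eight points, top 100 uM, half-log steps, 0.5% DMSO vehicle. Gain or loss of signal fitted relative to DMSO.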

Read-out in assay [16]: Nuclear factor erythroid 2-related factor 2 (Homo sapiens) (UniProt Q16236)
The assay is described as follows: LTEA_HepaRG_NFE2L2: Life Technologies and Expression Analysis (LTEA) Assay for Nuclear factor erythroid 2-related factor 2 (NFE2L2) Transcription Factor using HepaRG (AID 2283527).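 As to Outcome: TaqMan qRT-PCR transcript level normalised to ACTB GAPDH and POLR2A housekeeping genes.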 A digest of the protocol:
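HepaRG, 48 h dosing, 8-pt half-log series from 100 uM in 0.5% DMSO, duplicates. Read-out: NFE2L2 mRNA by qRT-PCR (ACTB/GAPDH/POLR2A normalization). Bidirectional curve fit vs DMSO baseline.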

Read-out in assay [17]: succinate dehydrogenase complex iron sulfur subunit B (SDHB), SDHB (gene 6390)
The assay is described as follows: LTEA_HepaRG_SDHB: Life Technologies and Expression Analysis (LTEA) Assay for succinate dehydrogenase complex iron sulfur subunit B (SDHB) using HepaRG (AID 2283528). Summed up: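 Readout is SDHB transcript level by qRT-PCR, normalised to three housekeeping genes and fitted bidirectionally against 0.5% DMSO vehicle. Human HepaRG cells were treated for 48 h at up to 100 uM.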

Read-out in assay [18]: Signal transducer and activator of transcription 3 (Homo sapiens) (UniProt P40763)
The experiment in a line: LTEA_HepaRG_STAT3: Life Technologies and Expression Analysis (LTEA) Assay for Signal transducer and activator of transcription (STAT3) using HepaRG (AID 2283529). A digest of the protocol: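 HepaRG, 48 h exposure, 8-pt half-log series (top 100 uM), 0.5% DMSO vehicle, duplicates. Readout: STAT3 transcript by Fluidigm qRT-PCR, housekeeping-normalized; bidirectional fit vs DMSO baseline.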

Read-out in assay [19]: solute carrier (SLC22A1), SLC22A1 (gene 6580)
The experiment in a line: LTEA_HepaRG_SLC22A1: Life Technologies and Expression Analysis (LTEA) Assay for solute carrier (SLC22A1) using HepaRG (AID 2283524).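 As to AC50: differentiated human HepaRG liver cells in serum-free induction medium.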 A digest of the protocol: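 qRT-PCR readout (TaqMan, Fluidigm arrays) of SLC22A1 transcript, normalized to three housekeeping genes; bidirectional curve fit relative to 0.5% DMSO vehicle. Differentiated human HepaRG cells, 48 h chemical exposure, top concentration 100 uM, half-log steps, eight points.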

Calls of active or inactive are those of the source. The calls were made as follows: active = hit-call score of the fitted dose curve at least 0.9, where 1 is the maximum; inactive = score below 0.9.

Signal transducer and activator of transcription 3 (Homo sapiens), sequence (P40763 whole entry, looked up): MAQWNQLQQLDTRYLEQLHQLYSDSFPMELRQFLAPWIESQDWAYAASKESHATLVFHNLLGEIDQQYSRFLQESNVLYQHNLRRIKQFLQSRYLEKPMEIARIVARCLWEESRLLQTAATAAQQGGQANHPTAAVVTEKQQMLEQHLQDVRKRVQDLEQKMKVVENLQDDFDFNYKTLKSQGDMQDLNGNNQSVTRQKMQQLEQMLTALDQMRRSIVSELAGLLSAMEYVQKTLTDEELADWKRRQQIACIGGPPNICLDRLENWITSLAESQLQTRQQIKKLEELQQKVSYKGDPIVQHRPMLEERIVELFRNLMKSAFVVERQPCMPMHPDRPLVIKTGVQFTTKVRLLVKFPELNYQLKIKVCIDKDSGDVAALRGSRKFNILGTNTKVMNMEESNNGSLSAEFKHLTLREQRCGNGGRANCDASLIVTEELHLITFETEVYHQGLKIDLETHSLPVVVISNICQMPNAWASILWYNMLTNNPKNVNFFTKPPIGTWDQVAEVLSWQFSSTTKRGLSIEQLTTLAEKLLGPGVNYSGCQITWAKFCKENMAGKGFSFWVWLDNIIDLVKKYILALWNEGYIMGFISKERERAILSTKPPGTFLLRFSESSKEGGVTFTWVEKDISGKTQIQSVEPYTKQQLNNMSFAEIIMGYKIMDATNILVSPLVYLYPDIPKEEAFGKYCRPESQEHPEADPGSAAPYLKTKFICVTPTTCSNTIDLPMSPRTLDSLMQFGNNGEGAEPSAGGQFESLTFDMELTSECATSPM
Nuclear factor erythroid 2-related factor 2 (Homo sapiens), sequence (Q16236 whole entry, looked up): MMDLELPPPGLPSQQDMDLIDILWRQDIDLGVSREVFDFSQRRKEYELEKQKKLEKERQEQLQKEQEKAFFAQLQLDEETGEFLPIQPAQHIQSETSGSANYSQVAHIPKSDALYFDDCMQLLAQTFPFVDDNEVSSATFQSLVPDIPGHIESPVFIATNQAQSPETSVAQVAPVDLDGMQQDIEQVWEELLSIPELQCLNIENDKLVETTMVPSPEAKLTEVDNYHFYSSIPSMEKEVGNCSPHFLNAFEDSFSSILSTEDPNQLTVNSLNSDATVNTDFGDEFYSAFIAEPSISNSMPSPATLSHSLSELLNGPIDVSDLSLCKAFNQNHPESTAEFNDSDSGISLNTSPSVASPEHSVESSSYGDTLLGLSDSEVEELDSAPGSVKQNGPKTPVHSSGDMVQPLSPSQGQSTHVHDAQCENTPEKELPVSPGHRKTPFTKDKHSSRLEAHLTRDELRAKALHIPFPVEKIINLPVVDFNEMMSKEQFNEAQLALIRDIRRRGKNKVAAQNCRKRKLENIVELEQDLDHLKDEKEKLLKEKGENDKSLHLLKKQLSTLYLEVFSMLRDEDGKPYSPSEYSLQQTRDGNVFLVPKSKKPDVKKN
Nuclear factor NF-kappa-B p105 subunit (Homo sapiens), sequence (P19838 whole entry, looked up): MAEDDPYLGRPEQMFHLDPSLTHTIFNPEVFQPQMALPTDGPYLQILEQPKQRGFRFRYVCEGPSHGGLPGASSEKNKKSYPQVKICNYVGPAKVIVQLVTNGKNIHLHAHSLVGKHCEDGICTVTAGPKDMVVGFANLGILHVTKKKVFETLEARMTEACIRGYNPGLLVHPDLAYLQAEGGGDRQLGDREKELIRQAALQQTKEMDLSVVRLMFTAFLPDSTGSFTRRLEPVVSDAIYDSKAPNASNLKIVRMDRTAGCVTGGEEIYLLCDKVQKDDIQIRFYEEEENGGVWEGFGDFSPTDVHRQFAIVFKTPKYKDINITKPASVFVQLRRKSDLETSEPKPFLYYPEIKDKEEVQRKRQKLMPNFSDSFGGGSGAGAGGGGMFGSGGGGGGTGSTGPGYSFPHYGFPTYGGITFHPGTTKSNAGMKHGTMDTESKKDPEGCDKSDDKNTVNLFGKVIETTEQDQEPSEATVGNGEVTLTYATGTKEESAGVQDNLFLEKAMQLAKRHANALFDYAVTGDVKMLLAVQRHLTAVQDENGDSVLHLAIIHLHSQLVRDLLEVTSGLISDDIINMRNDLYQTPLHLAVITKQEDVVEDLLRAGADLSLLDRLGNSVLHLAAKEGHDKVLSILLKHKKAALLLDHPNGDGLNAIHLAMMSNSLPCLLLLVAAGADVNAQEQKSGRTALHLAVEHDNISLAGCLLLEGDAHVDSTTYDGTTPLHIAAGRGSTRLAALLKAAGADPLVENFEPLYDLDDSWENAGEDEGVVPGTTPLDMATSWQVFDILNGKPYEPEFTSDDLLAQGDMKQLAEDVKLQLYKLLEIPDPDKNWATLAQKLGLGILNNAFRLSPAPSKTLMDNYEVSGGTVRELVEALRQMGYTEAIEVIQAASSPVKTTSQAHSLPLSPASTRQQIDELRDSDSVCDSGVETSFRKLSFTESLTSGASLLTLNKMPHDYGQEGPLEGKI

On to `N#Cc1c[nH]cc1-c1cccc2c1OC(F)(F)O2`, for which the molecule was called inactive in [1], in [3], in assay [6], in [7], in [9] and in assay [11]. Further, the outcome in assay [12], in [13], in [15], in assay [17] and in assay [18] was inactive. In addition, the AC50 is 23.9 µM (active) in assay [2]; 46.7 µM (active) in assay [4]; 7.8 µM (active) in [5]; 80.3 µM (active) in assay [8]; 74.2 µM (active) in assay [10]; 83.9 µM (active) in [14]. For the same molecule, the AC50 in [16] was 84.7 µM (active).

Take `C=CCOC(=O)C(C)(C)OC(=O)c1cc(-n2c(=O)cc(C(F)(F)F)n(C)c2=O)ccc1Cl`: the molecule was called inactive in assay [1], in assay [2], in assay [3], in assay [4], in assay [5] and in assay [6]. In addition, the outcome in assay [7], in assay [8], in [9], in assay [10], in assay [12] and in assay [13] was inactive. In addition, the call in assay [19], in assay [14], in assay [15], in [16], in assay [17] and in [18] was inactive.

For `Cn1c(-c2ccccc2)cc(-c2ccccc2)[n+]1C`, the result in [1], in [3], in assay [12], in [14], in [15] and in assay [16] was inactive. Further, the call in [17] was inactive. Besides, the AC50 in assay [2] was 24 µM (active); in assay [4], 28 µM (active); in assay [5], 11.4 µM (active); in assay [6], 28.7 µM (active); in assay [9] it was 88.9 µM (active); in assay [10] it was 10.7 µM (active). For the same molecule, the AC50 in [13] is 88.3 µM (active); in [18] it was 22.5 µM (active).

Regarding `CCOP(=O)(OCC)Oc1nc(Cl)c(Cl)cc1Cl`, the molecule was called inactive in assay [1], in [2], in assay [3], in [7], in assay [11] and in assay [13]. The outcome in [14], in assay [15], in assay [17] and in assay [18] was inactive. For the same molecule, the AC50 in [4] was 78.7 µM (active); in assay [5] it was 61.5 µM (active); in assay [6] it was 87.7 µM (active); in assay [9] it was 62.7 µM (active); in assay [10], 59.6 µM (active); in [12] it was 76.6 µM (active). Further, the AC50 in assay [19] was 92.2 µM (active); in assay [16], 49.8 µM (active).
